In the supplement of paper PMC11732987, “Enantioselective OTUD7B fragment discovery through chemoproteomics screening and high-throughput optimisation” (Communications Chemistry, 2025):

Experiments:
Assay in all cases: log2 ratio of Biotin-Ahx-Ub-VS probe labelling (fragment/DMSO); higher = less target engagement (more negative = stronger competition), active = hit call of the paper (q ≤ 0.05, log2 ratio ≤ -1)
Conditions in all cases: compound concentration: 200 uM; treatment time: 3 h
[1] = molecular target: T1, ALG13 (UniProt Q9NP73)
T1 sequence (whole entry): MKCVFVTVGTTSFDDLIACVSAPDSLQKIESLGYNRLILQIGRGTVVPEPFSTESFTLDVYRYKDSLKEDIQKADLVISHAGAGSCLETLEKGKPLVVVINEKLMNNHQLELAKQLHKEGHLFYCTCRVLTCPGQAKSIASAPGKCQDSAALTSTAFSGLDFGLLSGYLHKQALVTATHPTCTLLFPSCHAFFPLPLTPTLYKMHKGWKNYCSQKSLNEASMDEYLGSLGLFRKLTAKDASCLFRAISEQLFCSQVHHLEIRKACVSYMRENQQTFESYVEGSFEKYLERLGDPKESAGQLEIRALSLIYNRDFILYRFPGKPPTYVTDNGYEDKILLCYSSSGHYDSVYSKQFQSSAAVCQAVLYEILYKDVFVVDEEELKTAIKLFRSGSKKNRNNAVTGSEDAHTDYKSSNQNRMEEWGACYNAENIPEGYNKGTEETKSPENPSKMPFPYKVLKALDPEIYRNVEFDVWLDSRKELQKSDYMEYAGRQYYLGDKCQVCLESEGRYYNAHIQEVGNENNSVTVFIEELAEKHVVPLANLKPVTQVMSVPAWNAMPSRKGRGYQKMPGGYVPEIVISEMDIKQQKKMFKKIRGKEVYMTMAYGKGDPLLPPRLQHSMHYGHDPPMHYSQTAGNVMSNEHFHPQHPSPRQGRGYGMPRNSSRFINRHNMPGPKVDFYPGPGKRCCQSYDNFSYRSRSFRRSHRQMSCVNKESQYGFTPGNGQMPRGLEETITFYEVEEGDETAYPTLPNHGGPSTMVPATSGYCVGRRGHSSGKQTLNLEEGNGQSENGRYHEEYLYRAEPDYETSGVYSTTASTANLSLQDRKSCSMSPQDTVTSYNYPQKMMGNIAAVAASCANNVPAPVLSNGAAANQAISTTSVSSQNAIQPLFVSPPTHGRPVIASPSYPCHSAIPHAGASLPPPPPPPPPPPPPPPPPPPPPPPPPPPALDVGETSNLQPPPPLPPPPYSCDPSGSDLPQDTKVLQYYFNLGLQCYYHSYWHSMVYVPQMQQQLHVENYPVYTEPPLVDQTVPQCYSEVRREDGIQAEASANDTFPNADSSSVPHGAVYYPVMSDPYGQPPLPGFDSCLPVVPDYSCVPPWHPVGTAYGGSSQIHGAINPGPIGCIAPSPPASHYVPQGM
Procedure, shortened: (§1)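 Values give the average log2 ratio of fragment to vehicle, assessed by unpaired t-test on global-median-normalised Spectronaut label-free quantities. Proteins needed ≥2 unique peptides. HEK293T lysate (495 µg per sample) was treated in triplicate with fragment at 200 µM or vehicle for 3 h and then with Biotin-Ahx-Ub-VS at 0.5 µM final for 1 h. Labelled DUBs were NeutrAvidin-enriched, digested and run by diaPASEF LC-MS/MS.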

[2] = molecular target: ATXN3 (UniProt P54252)
Chain of ATXN3 (P54252 whole entry): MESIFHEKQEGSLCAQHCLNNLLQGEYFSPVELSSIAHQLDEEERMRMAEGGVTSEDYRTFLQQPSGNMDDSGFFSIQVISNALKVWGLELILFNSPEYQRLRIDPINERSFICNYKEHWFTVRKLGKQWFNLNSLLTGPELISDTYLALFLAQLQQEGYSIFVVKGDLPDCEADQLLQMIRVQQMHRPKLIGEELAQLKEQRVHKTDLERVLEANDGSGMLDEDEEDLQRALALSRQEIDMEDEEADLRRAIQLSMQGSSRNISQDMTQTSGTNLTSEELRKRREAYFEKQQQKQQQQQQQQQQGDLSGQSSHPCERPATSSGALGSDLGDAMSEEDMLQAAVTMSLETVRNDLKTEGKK
Procedure, shortened: as §1

[3] = molecular target: T2, BAP1 (UniProt Q92560)
T2 sequence (whole entry): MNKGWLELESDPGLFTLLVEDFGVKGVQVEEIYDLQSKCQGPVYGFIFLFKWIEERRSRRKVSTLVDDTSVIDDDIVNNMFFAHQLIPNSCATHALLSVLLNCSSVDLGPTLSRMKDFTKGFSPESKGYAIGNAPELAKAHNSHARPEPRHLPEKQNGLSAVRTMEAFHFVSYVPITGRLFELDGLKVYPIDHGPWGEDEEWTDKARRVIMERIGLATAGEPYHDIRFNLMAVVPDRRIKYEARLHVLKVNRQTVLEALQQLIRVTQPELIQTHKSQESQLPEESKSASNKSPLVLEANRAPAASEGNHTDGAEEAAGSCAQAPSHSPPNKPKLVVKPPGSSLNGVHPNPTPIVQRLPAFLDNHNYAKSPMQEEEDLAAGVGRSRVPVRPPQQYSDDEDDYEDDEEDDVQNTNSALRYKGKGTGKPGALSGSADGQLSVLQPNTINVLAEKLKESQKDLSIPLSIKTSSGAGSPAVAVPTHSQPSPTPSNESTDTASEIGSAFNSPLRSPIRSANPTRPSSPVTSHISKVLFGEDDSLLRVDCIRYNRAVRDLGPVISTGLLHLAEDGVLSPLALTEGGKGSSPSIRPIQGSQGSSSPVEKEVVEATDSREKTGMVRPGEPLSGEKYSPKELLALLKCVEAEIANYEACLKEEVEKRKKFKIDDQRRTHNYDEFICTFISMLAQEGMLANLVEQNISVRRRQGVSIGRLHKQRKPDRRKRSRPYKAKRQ
Procedure, shortened: as §1

[4] = molecular target: EIF3F (UniProt O00303)
Chain of EIF3F (O00303 whole entry): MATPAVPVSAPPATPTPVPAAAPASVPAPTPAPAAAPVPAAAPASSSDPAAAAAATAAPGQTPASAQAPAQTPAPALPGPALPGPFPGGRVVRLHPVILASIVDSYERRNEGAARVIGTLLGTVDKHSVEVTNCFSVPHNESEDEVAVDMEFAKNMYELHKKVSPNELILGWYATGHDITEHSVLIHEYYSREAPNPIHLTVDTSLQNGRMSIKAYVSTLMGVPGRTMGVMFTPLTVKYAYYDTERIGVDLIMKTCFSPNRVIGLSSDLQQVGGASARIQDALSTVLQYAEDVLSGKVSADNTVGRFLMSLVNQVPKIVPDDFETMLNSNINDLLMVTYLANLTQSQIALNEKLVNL
Procedure, shortened: as §1

[5] = molecular target: EIF3H (UniProt O15372)
Chain of EIF3H (O15372 whole entry): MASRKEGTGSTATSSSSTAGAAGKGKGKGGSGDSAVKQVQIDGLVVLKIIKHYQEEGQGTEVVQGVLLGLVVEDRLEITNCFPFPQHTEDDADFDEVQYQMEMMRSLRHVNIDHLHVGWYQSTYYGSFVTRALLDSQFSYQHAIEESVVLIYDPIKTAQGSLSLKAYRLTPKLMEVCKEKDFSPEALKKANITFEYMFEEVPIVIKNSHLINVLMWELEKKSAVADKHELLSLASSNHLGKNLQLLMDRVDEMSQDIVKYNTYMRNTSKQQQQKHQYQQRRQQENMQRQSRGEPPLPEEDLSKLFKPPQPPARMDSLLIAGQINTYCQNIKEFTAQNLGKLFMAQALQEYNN
Procedure, shortened: as §1

[6] = molecular target: T3, FAM105A (UniProt Q9NUU6)
T3 sequence (whole entry): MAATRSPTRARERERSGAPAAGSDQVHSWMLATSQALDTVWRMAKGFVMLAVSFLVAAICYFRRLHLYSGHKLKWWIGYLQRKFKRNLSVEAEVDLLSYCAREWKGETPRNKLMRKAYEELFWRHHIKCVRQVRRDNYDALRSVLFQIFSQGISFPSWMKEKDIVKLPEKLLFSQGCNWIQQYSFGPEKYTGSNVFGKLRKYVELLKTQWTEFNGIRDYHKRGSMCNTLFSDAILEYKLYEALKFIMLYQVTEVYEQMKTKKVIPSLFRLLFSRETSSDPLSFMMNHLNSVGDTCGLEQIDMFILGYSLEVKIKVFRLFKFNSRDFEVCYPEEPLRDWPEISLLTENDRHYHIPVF
Procedure, shortened: as §1

[7] = molecular target: OTUB1 (UniProt Q96FW1)
Chain of OTUB1 (Q96FW1 whole entry): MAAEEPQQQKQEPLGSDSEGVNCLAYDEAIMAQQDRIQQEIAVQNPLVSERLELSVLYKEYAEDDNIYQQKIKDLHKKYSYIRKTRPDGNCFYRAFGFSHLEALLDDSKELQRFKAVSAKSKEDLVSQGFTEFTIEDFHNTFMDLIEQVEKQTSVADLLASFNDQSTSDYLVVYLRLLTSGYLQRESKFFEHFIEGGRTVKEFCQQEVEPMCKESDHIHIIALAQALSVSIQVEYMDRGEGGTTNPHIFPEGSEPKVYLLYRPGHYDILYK
Procedure, shortened: as §1

[8] = molecular target: T4, OTUD4 (UniProt Q01804)
T4 sequence (whole entry): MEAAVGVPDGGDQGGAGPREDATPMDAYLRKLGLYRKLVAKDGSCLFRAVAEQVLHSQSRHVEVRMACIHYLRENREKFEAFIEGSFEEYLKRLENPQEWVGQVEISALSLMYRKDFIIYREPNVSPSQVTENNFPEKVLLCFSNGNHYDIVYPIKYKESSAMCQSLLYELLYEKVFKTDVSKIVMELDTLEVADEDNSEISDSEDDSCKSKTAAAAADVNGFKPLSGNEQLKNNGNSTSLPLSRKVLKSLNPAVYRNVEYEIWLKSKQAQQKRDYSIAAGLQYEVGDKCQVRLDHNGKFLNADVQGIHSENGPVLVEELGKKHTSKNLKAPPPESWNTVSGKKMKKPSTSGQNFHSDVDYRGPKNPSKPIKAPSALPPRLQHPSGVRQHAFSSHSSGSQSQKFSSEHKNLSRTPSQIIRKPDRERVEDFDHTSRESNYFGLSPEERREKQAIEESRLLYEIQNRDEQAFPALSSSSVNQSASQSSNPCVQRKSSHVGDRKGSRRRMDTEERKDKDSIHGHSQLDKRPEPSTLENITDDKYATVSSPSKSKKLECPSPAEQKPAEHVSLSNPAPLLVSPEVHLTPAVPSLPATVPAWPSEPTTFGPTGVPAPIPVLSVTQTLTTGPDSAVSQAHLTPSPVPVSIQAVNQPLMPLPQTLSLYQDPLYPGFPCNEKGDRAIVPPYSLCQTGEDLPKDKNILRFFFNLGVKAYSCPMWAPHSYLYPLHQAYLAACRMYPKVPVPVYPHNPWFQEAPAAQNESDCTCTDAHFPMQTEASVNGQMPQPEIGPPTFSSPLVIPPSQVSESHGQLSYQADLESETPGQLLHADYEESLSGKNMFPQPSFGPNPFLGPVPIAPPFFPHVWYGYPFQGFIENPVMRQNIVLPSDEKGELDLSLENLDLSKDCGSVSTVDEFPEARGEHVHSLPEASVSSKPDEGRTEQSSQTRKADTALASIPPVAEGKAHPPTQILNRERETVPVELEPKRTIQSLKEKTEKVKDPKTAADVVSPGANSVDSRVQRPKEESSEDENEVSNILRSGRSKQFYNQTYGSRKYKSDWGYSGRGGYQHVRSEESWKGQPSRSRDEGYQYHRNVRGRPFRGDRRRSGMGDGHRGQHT
Procedure, shortened: as §1

[9] = molecular target: T5, OTUD5 (UniProt Q96G74)
T5 sequence (whole entry): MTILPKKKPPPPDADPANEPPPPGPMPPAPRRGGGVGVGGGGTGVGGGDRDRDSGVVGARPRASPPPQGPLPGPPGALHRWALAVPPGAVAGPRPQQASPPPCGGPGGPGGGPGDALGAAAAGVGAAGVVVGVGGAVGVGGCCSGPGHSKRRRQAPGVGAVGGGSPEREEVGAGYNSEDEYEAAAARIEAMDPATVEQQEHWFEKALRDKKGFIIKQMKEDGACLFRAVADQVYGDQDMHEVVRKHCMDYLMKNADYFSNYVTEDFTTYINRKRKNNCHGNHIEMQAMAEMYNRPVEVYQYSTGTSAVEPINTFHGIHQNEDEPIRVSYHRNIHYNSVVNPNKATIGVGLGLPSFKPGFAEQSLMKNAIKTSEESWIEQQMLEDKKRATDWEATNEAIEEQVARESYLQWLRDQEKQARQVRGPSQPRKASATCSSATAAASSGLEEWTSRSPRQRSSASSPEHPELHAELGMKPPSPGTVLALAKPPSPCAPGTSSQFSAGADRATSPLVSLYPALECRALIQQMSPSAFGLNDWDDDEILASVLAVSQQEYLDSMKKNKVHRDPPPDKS
Procedure, shortened: as §1

Measured: log2 ratio of Biotin-Ahx-Ub-VS probe labelling

Cl.O=C(CCl)N1CCCC(c2ncc[nH]2)C1 (centres undefined)
inactive: [1] 0.0212 | [2] -0.259 | [3] -0.246 | [4] -0.0106 | [5] 0.267 | [6] 0.0977 | [7] -0.0773 | [8] -0.288 | [9] -0.22
